# Screening results as filed in PubChem.
# rCAG binder – molecules binding r(CAG) RNA repeats; r(CAG) RNA repeat, TO-PRO-1 dye displacement fluorescence; inhibition, % at 3 µM; hit rate 1.3% among 370,000;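 active means inhibition above the plate cutoff, the mean of all test compounds on that plate plus 3 SD, cut at about 35% in these data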;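 further: higher means more dye released from RNA so lower well fluorescence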
# PRMT1 inh – blocks human protein arginine methyltransferase 1; recombinant PRMT1, activity-based probe fluorescence polarization; inhibition, % at 2.79 µM; hit rate 1.3% among 370,000; AID 652257;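 active means inhibition above about 21% made by adding two undisclosed values, limit read from the data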
# ABHD5-PLIN5 inh – blocks binding of human ABHD5 to perilipin-5. Q00G26+Q8WTS1. Split G. princeps luciferase complementation, luminescence, 4 h. inhibition, % at 4 µM. hit rate 0.78% among 360,000;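 active means inhibition above the mean inhibition across every tested compound plus 3 SD, cut at about 22% in these data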
# UHRF1 MBD2 ctr – UHRF1 methyl-DNA binding inhibition. Q96T88. UHRF1 binding to methylated oligo, TR-FRET. inhibition, % at 4.4 µM. hit rate 0.75% among 370,000; in the data active means inhibition above about 21%;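 further: UHRF1 SRA domain binding a hemimethylated CpG hairpin DNA probe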
# Target sequence (Q96T88 whole entry, looked up, the tested form may be a part): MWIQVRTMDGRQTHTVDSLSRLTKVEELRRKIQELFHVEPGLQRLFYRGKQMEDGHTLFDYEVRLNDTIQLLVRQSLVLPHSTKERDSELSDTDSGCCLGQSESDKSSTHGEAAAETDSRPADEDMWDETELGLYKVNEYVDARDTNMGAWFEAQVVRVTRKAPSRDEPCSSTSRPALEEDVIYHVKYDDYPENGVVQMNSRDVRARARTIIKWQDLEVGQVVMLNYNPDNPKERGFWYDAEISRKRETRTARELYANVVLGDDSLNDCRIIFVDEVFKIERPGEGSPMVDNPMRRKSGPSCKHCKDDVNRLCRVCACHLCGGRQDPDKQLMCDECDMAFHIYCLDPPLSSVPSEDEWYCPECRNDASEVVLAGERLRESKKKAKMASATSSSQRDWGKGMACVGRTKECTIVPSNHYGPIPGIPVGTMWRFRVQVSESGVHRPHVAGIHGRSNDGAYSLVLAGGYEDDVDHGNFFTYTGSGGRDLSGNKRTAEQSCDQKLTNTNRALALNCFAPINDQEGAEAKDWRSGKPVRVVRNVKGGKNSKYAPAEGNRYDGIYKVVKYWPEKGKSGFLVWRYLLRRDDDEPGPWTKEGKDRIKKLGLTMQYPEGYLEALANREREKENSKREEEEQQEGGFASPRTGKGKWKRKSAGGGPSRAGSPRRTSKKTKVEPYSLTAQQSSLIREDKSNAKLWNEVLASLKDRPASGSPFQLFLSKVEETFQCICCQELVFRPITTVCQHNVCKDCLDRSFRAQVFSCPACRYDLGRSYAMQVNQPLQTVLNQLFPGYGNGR
# MBD2 inh – inhibitors of human MBD2 binding to methylated oligonucleotide; inhibition, % at 4.4 µM; TR-FRET; hit rate 0.31% among 370,000; in the data active means inhibition above about 13%
# LEDGF integ inh – blocks HIV-1 LEDGF/p75-dependent DNA integration | hit rate 0.64% among 370,000 | inhibition, % at 3.7 µM | TR-FRET IN-LEDGF/p75 DNA integration, Eu/Cy5;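 active means inhibition above the screen-wide mean plus 3 SD, cut at about 13% in these data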;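 further: signal is the Cy5 over europium emission ratio at 671 and 618 nm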
# PRMT1 inh conf – confirmation of human PRMT1 inhibitors; shares compounds with PRMT1 inh; recombinant His-PRMT1, activity-based probe fluorescence polarization; inhibition, % at 2.79 µM; hit rate 42% among 3,300; AID 687036;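 active means mean inhibition across replicates above the hit cutoff derived for the earlier primary screen, cut at about 22% in these data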
# Numbers stand for hits; n = inactive; x = no result shown. Only some compounds are listed: those with a hit (about 4.1% of all), similar ones and a draw of the others.
SMILES,rCAG binder,PRMT1 inh,ABHD5-PLIN5 inh,UHRF1 MBD2 ctr,MBD2 inh,LEDGF integ inh,PRMT1 inh conf
COc1ccc(NC(=O)c2ccc(NC(=O)CN3CCN(c4ccc(O)cc4)CC3)cc2)cc1,n,34,n,n,n,n,n
C=CCn1c(NS(=O)(=O)c2ccccc2)c(S(=O)(=O)c2ccc(C)cc2)c2nc3ccccc3nc21,n,n,n,n,n,n,x
Cc1cc(NC(=O)CSCC(=O)OCC(=O)c2cccc(Br)c2)no1,n,27.4,n,n,n,n,n
Nc1c(C(=O)c2ccccc2)sc2nsc(SCCN3CCCC3)c12,n,27,n,n,n,n,n
Cc1ccc(NC(=O)CSc2ccc(-c3cccnc3)nn2)c(C)c1,n,51,n,n,n,n,n
Cc1c(C(=O)Nc2ccc(S(=O)(=O)Nc3ncccn3)cc2)oc2ccccc12,n,n,n,n,n,n,x
O=C(Nc1ccccc1)OCCN1C(=O)CCC12CCC(c1ccc(Cl)cc1)CC2 (centres undefined),n,n,x,n,n,n,x
CCCCc1c(-c2ccccc2OC)ncn1Cc1c(Cl)cccc1Cl,n,n,x,n,n,n,x
O=C1NC2c3c(I)sc(I)c3C(=O)C2O1 (centres undefined),n,47,n,n,n,n,n
CCOC(=O)C(N)CSC1CC(=O)N(c2ccc(C(=O)OC)cc2)C1=O (centres undefined),n,n,n,n,n,n,x
O=C1CCCC2=C1[C@@]1(O[C@H]3C=CC=CN23)C(=O)N(c2ccccc2)c2ccccc21,n,n,x,n,n,n,x
OC(c1ccccc1)(c1ccccc1)C1CCN(CCCNc2cccc(OC(F)(F)F)c2)CC1,n,n,x,n,n,n,x
O=S(=O)(Nc1ccc(-c2csc(-c3ccccc3)n2)cc1)c1ccc(F)cc1,n,n,n,n,n,n,x
CN1/C(=C\C(=O)c2ccco2)C(C)(C)c2ccccc21,n,n,n,n,n,n,x
Cc1sc(NC(=O)c2ccccc2)c(C(=O)c2ccccc2)c1C,n,30,n,n,n,n,n
CCOC(=O)CC(=O)CSCC(=O)Nc1ccc(C)cc1,n,40,n,n,n,n,32
CC(NC(=O)c1c(N)[nH]c(C(=O)c2ccc(Cl)cc2)c1-c1ccc(Br)cc1)c1cccc2ccccc12 (centres undefined),n,n,x,n,n,n,x
COc1ccc(C2Nc3ccccc3C(=O)N2Cc2ccco2)cc1COc1ccccc1C (centres undefined),x,n,x,n,n,n,x
O=Cc1cn(CC(=O)NCC2CCCO2)c2ccccc12 (centres undefined),n,n,n,n,n,n,x
Cc1ccc(NNC(N)=S)cc1Cl,n,28,n,n,n,n,n
CC(C)n1nnnc1C1(C)CSCC(=O)N1Cc1cccc(F)c1 (centres undefined),n,n,x,n,n,n,x
Cc1ccc(CN(C)C(=O)c2cc(COc3cccc(C(F)(F)F)c3)on2)o1,n,37,n,n,n,n,34
Cc1ccc(NC(=O)CSc2nc(O)c(Cc3ccccc3)c(=O)n2-c2ccccc2)cc1,n,33,n,n,n,n,29
Cc1ccc(C2NCCS2)cc1 (centres undefined),n,32,n,n,n,n,n
CC(C)c1csc(CN2CCC(C(=O)Nc3cccc(-c4ccco4)c3)CC2)n1,n,27,n,n,n,n,n
SMILES,rCAG binder,PRMT1 inh,ABHD5-PLIN5 inh,UHRF1 MBD2 ctr,MBD2 inh,LEDGF integ inh,PRMT1 inh conf
COC(=O)CN(C#N)c1nc(NCc2ccccc2)nc(OC)n1,n,64,n,n,n,n,n
N#CCC[C@@H]1CC[C@]2(CCCN(Cc3ccccc3)C2)O1,n,n,x,n,n,n,x
O=C(OCCN1C(=O)c2cccc3c(N4CCOCC4)ccc(c23)C1=O)c1ccccc1Cl,n,77.9,n,n,n,n,64.7
O=C(CSc1ccc(Cl)cc1)N1CCN(c2ccc([N+](=O)[O-])cc2Cl)CC1,n,28,n,n,n,n,n
Cc1cc(-n2c(C)cc(C(=O)CSc3ccccn3)c2C)no1,n,26,n,n,n,n,n
COCC(=O)N(c1ccc(C(C)(C)C)cc1)C(C(=O)NC(C)(C)C)c1cccnc1 (centres undefined),x,n,x,n,n,n,x
